# Compound activity from PubChem.
# Pf growth 96h: Primary qHTS for delayed death inhibitors of the malarial parasite plastid, 96 hour incubation; P. falciparum luciferase reporter growth, 96 h; Potency, µM (highest dose often 28.7 µM), most hits filed as inhibitors; 6.9% of 320,000 active; AID 504834, 2011
#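 Cell-based qHTS: luciferase-tagged P. falciparum in erythrocytes (2% hematocrit, 0.05% parasitemia final) incubated with compounds for 96 hours, 37 C, 5% CO2; luciferase detection reagent then added and luminescence measured.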
# SARS PLP yeast: qHTS of Yeast-based Assay for SARS-CoV PLP | S. cerevisiae expressing SARS-CoV PLpro, growth rescue | Potency, µM (highest dose often 32.9 µM), most hits filed as activators | 0.19% of 330,000 active; calls by dose curve; further: nearly all actives have a fitted effect of over 55% in size
# AMA1-RON2 inh: qHTS for Inhibitors of AMA1-RON; Towards Development of Antimalarial Drug Lead: Primary Screen; Plasmodium falciparum AMA1 (3D7) - RON2 peptide interaction; AlphaScreen AMA1-biotinylated RON2 peptide binding; Potency, µM (series often up to 58.2 µM), usual class: inhibitors; 0.2% of 360,000 active; further: nearly all actives have a fitted effect of over 45% in size
#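 AMA1 (3D7) with his tag at 25 nM final met compounds first, then biotinylated RON2 peptide at 25 nM; detection used donor plus acceptor beads, 10 µg/mL apiece, read by AlphaScreen after 30 min at room temperature.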
# Pf growth 48h: Primary qHTS for delayed death inhibitors of the malarial parasite plastid, 48 hour incubation | P. falciparum luciferase growth in erythrocytes, 48 h | Potency, µM (series often up to 28.7 µM), actives largely listed as inhibitors | 5.9% of 310,000 active | AID 504832, 2011
#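 Read-out is firefly luciferase luminescence from an integrated reporter in P. falciparum, so falling signal marks reduced parasite growth. Infected erythrocytes were at 2% hematocrit and 0.1% parasitemia (final) in Albumax-supplemented RPMI 1640.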
# Hits are given with their value; – = inactive; ? = inconclusive; · = no result shown; [ ] = dose if it differs, or a comment. Most compounds without a hit are left out; they make up all but 9.4% or so of the library. Unless noted, the call rests on the fitted dose curve; in most records, active means well fitted curve in the direction sought with a large enough effect; inconclusive means small, poorly fitted or top-dose-only effect, or another doubt; inactive means no such curve, though single readings can be large; an effect the other way counts as inactive or inconclusive.
SMILES,Pf growth 96h,SARS PLP yeast,AMA1-RON2 inh,Pf growth 48h
O=C(N/N=C/c1ccccc1)c1[nH]c2ccc(Br)cc2c1-c1ccccc1,–,–,–,–
C=CCSc1nnc(-c2nnc(SCC=C)n2-c2ccccc2)n1-c1ccccc1,6.6µM,–,–,?
CCc1ccc(/C=C2\SC(=S)N(CCCC(=O)Nc3nccs3)C2=O)cc1,?,–,–,–
CCCCn1c2nc3ccccc3nc2c2c(=O)n(CC(C)C)cnc21,·,·,–,·
CCNc1nc(NCC)n2c(SCC(=O)Nc3ccc(C)c(C)c3)nnc2n1,–,–,–,9.3µM
CCOC(=O)c1sc(NC(=O)Nc2ccccc2Cl)cc1C,–,–,–,–
CCc1cc(C(=O)Nc2cc(S(=O)(=O)N(CC)CC)ccc2N2CCN(C)CC2)sc1C,2.6µM,–,–,?
COc1ccccc1N(CC(=O)N(c1ccccc1)C(C)C)S(=O)(=O)c1cccs1,9.28µM,–,–,–
COc1ccc(C(=O)N(Cc2nc(-c3ccc(C)cc3)no2)C2CCCCC2)cc1OC,·,–,–,?
Cc1ccc(C(=O)Nc2ccncc2)cc1S(=O)(=O)N1CCCCC1,·,·,–,·
N#CC(=Cc1ccncc1)c1ccccc1,·,·,–,·
COc1ccc(N2CCN(C(=O)COC(=O)c3cc(S(=O)(=O)N(C)C)ccc3N3CCCC3)CC2)cc1,?,–,–,10.4µM
CC(C)(C)C(=O)CN1C(=O)NC(c2ccccc2)(c2ccccc2)C1=O,?,–,–,?
Cc1ccc(C)c(NC(=O)CCN2CCC(C)CC2)c1,5.2µM,–,–,–
N/C(=N\OC(=O)N1CCOCC1)c1ccc(Cl)cc1,?,–,–,9.3µM
Cc1cc(-c2c(C)[nH]n(-c3ccccc3)c2=O)n(-c2ccccc2)n1,–,–,–,–
O=C(C[n+]1ccccc1)N/N=C/c1ccc(Cl)cc1,7.4µM,–,–,?
O=C(Nc1ncccn1)c1cccc(Cl)c1,·,·,–,·
CCC(C)(C)NC(=O)C(c1ccc(OC)cc1)N(CCOC)C(=O)CCC(=O)Nc1nccs1 (stereo unspecified),?,–,–,–
CC(C)c1ccc2c(c1)CCC1C(C)(CN)CCCC21C (stereo unspecified),10µM,–,–,?
COc1ccc(-c2cc3nc(-c4ccccc4)cc(N4CCN(C(=O)c5ccsc5)CC4)n3n2)cc1,·,·,–,·
CCc1cc[n+](/C(C(=S)Nc2cccc(C)c2)=C(/[O-])c2ccc(C)c([N+](=O)[O-])c2)cc1,0.147µM,–,?,?
COc1cc(S(=O)(=O)N2CCCCCC2)c(OC)cc1Br,–,–,–,·
CC1CC(=O)c2c(cc3c(-c4c(O)cc(O)c5c(O)c6c(cc45)OC(C)CC6=O)c(O)cc(O)c3c2O)O1 (stereo unspecified),–,–,?,0.41µM
Cc1ccc(S(=O)(=O)n2cc(C=O)c3ccccc32)cc1,–,–,–,–
SMILES,Pf growth 96h,SARS PLP yeast,AMA1-RON2 inh,Pf growth 48h
CC1C/C(=N\NC(N)=S)c2cc(Cl)ccc2S1 (stereo unspecified),1.9µM,–,–,?
COc1ccc(C(=O)N2CC3(CC(c4cccc(NC(=O)COc5ccc(Cl)cc5)c4)=NO3)C[C@@H]2C(N)=O)cc1 (stereo partly specified),12µM,–,–,10µM
O=C(/C=C/c1ccccc1[N+](=O)[O-])Oc1ccccc1,–,–,·,–
CN(Cc1ccc(C#CCCO)cc1)CC1CCCN(CCc2ccc(Cl)cc2)C1 (stereo unspecified),–,–,–,5.22µM
COC(=O)C1=C(C)NC(C)=C(C(=O)OC)C1c1ccc(-c2cccc([N+](=O)[O-])c2)o1,?,–,–,?
COc1ccc(CNS(=O)(=O)c2ccc(F)c(C(=O)Nc3ccccc3OC)c2)cc1,2.3µM,–,–,–
Cc1ccc(CN2CCN(Cc3ccon3)CC2CCO)cc1 (stereo unspecified),10µM,–,–,–
O=S1(=O)CCOCCN1Cc1ccc(Cl)cc1Cl,?,–,·,–
COc1cc(NC(=O)c2c(-c3ccccc3Cl)noc2C)c2ncccc2c1,·,·,–,·
COc1cccc(-c2nc(N3CC(C)CC(C)C3)c3ccccc3n2)c1O (stereo unspecified),13.1µM,–,?,?
O=[N+]([O-])c1ccc(N2CCN(CCO)CC2)cc1Sc1ccccn1,?,–,–,–
CCOc1ccc(Nc2cc(C)c3ccccc3n2)cc1,?,–,–,–
N/C(=N\OC(=O)N1CCOCC1)c1ccccc1,8.3µM,–,–,6.6µM
O=C(Cc1ncn[nH]1)NCCc1ccccc1,7.4µM,–,–,·
CN(C)S(=O)(=O)c1ccc(N2CCCC2)c(C(=O)Nc2nc(-c3ccc(F)cc3)cs2)c1,?,–,–,9.3µM
CS(=O)(=O)c1ccc(C(=O)Nc2cccc(-c3nc4ccccc4[nH]3)c2)cc1,?,–,–,?
C=C(C)CSc1nc2ncccc2[nH]1,–,–,–,–
CS(=O)(=O)c1ccc(Nc2nc(C(N)Cc3ccc(F)cc3)cs2)cc1 (stereo unspecified),·,·,–,·
C/C1=C2N=C(/C=C3N=C(/C(C)=C4\[N-]C(C)(C5N=C1C(C)(CCC(=O)NCC(C)OP(=O)([O-])O[C@H]1C(O)C(n6cnc7cc(C)c(C)cc76)O[C@@H]1CO)C5CC(N)=O)C(C)(CC(N)=O)C4CCC(N)=O)C(C)(CC(N)=O)C\3CCC(N)=O)C(C)(C)C/2CCC(N)=O.[CH2-]C1OC(n2cnc3c(N)ncnc32)C(O)C1O.[Co] (stereo partly specified),6.7µM,·,·,8.5µM
O=C(/C(N=Nc1cccc(C(F)(F)F)c1)=C(/O)c1cccs1)C(F)(F)F,5.2µM,–,–,?
CCOC(=O)CNC(=O)CSc1nnc(-c2ccccc2)n1Cc1ccco1,12µM,–,–,–
COc1ccc(CCN2CCCC(CN(C)Cc3cc(OC)ccc3OC)C2)cc1 (stereo unspecified),14.7µM,–,–,?
COc1ccc(S(=O)(=O)Nc2ccccc2Cl)cc1NC(C)=O,–,–,–,–[5.75 µM]
CC(=O)Nc1ccc(S(=O)(=O)N2CCN=C2SCc2ccc(C)cc2)cc1,–,–,–,–
CCOC(=O)N1CCN(C(=O)C2CCN(S(=O)(=O)c3ccc(OCC)cc3)CC2)CC1,–,–,–,–
SMILES,Pf growth 96h,SARS PLP yeast,AMA1-RON2 inh,Pf growth 48h
Fc1ccccc1CNc1nc(-c2cccnc2)nc2ccccc12,5.2µM,–,–,12µM
O=C(Nc1cc(Cl)cc(Cl)c1)C1CCCC1,–,–,–,–
COc1ccc(-c2nn(-c3ccccc3)cc2/C=N/Nc2ccc3ccccc3n2)cc1OC,2.3µM,–,–,2.6µM
C#CCOCCOCCOCCNc1nc(N2CCN(C(=O)CCCCCCCCCCNC(=O)[C@@H](CCSC)n3cc(CCO)nn3)CC2)nc(N2CCN(C(=O)CCCCCCCCCCNC(=O)[C@H](CCCN=C(N)N)n3cc(C[C@@H](C)CC)nn3)CC2)n1,1.2µM,–,?,3.3µM
Cc1ccc(C)c(Cn2nc3c4ccccc4n(Cc4ccccc4)cc-3c2=O)c1,–,–,–,13µM
COc1ccccc1Oc1c(C)oc2cc(OC(=O)c3ccco3)ccc2c1=O,–,–,–,–
O=C1N[C@H](Cc2ccccc2)COC(=O)[C@H](Cc2ccc(F)cc2)CC/C=C/C[C@@H]1CC(=O)N(CCO)Cc1ccccc1,·,–,–,·
Clc1ccccc1Cc1noc(CN2CCN(c3cnccn3)CC2)n1,?,–,–,?
COc1ccc(-c2sc3cc(OC)c(OC)cc3c2C#CC2(O)CCCCC2)cc1,?,–,–,?
